IDH1 R132H inh: qHTS for Inhibitors of mutant isocitrate dehydrogenase 1 (IDH1): qHTS; Isocitrate dehydrogenase [NADP] cytoplasmic (Homo sapiens), O75874; IDH1-R132H enzyme, NADPH consumption, diaphorase/resazurin fluorescence; Potency, µM (titrated, usually from 76.6 µM), hits mostly inhibitors; actives 0.093% (n = 390,000); further: nearly all actives have a fitted effect of over 65% in size
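IDH1-R132H (0.5 ug/mL dispensed) in pH 7.5 Tris buffer was preincubated 30 min with compound, then given a substrate mix of 0.016 mM NADPH and 2 mM alpha-KG for 80 min at room temperature; remaining NADPH was read by diaphorase/resazurin fluorescence.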
ALOX12 inh: Primary qHTS assay for inhibitors of human arachidonate 12S-lipoxygenase (ALOX12): Round 2 | purified 12hLO, xylenol orange hydroperoxide absorbance | Potency, µM (titrated, usually from 108 µM), most hits filed as inhibitors | actives 1.1% (n = 580,000) | AID 1671190, 2021
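Purified human 12hLO at 150 nM in 25 mM Hepes, 0.01% Triton X-100, pH 7.0, preincubated 15 min at room temperature with compound. Reaction started with 40 uM arachidonic acid, 30 min at room temperature. Hydroperoxide measured by Fe-xylenol orange, 573/405 nm absorbance ratio.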
Glioma ERSR ind: qHTS for Inducers of the Endoplasmic Reticulum Stress Response (ERSR) in Human Glioma: qHTS | actives 0.02% (n = 420,000) | AID 602332, 2012 | U87-MG GRP78 promoter luciferase reporter, 16 h | Potency, µM, usual class: activators; further: series mostly up to about 76 µM; nearly all actives have a fitted effect of over 35% in size
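Stably transfected U87-MG human glioma cells carrying a GRP78-based luminescent sensor were seeded at 1000 cells/well, pin-dosed with compounds and incubated 16 h. Luciferase reagent was then added, and end-point luminescence was read after 10 min at room temperature.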
Apoferritin bind: qHTS Assay for Identification of Novel General Anesthetics | Ferritin light chain (Equus caballus), P02791 | Potency, µM (highest dose often 77.5 µM), most hits filed as inhibitors | apoferritin/1-aminoanthracene competitive binding, fluorescence | actives 0.074% (n = 350,000); further: nearly all actives have a fitted effect of over 20% in size
Target sequence (P02791 2-175 limits assumed): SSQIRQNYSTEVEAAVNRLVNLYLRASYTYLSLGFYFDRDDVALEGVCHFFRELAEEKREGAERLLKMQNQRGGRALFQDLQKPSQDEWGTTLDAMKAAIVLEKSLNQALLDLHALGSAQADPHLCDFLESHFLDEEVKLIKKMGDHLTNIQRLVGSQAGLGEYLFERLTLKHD
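Horse-spleen apoferritin (10 uM) was mixed with 50% saturated 1-aminoanthracene in PBS, exposed to compounds for 10 min at room temperature, and read for fluorescence (ex 380 nm, em 535 nm). Competitive displacement was fitted with a four-parameter Hill equation.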
TrxR1 substrate: qHTS Assay for Substrates of Mammalian Selenoprotein Thioredoxin Reductase 1 (TrxR1): qHTS | actives 0.01% (n = 390,000) | Potency, µM (series often up to 114 µM) | AID 588456, 2011 | purified TrxR1 substrate turnover, NADPH consumption readout; further: nearly all actives have a fitted effect of over 50% in size
Target sequence (O89049 whole entry, looked up): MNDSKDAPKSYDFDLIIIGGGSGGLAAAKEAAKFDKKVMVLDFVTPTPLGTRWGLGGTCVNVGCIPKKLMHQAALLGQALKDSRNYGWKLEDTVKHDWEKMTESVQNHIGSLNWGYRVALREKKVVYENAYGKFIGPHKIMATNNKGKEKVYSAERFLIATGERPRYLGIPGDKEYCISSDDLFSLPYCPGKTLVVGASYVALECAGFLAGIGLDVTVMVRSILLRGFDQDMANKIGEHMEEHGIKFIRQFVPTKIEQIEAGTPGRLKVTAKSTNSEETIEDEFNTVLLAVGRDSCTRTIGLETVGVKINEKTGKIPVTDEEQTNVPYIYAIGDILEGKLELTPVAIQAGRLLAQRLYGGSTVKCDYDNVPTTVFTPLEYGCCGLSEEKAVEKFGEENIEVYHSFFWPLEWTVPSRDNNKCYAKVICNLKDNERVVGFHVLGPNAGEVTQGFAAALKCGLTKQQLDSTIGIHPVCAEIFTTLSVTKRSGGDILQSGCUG
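Rat TrxR1, dispensed at 90 nM, was prereduced with 400 uM NADPH (final) for 5 min at ~22 deg C, then incubated with compound 15 min before 400 uM selenite. A first-read NADPH fluorescence drop versus no-compound background flagged substrates.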
rTrxR1 inhibitor: qHTS Assay for Inhibitors of Mammalian Selenoprotein Thioredoxin Reductase 1 (TrxR1): qHTS. recombinant rTrxR1, NADPH fluorescence consumption, selenite substrate. Potency, µM (series often up to 114 µM), actives largely listed as inhibitors. actives 1% (n = 390,000); further: nearly all actives have a fitted effect of over 65% in size
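Rat TrxR1 (90 nM in the dispensed reagent) was pre-reduced with 400 uM NADPH for 5 min at room temperature, then incubated with compound for 15 min. After 400 uM selenite was added, NADPH fluorescence (Ex 340/Em 450 nm) was followed for 8 min.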
IDH1 autofl: qHTS for Inhibitors of mutant isocitrate dehydrogenase 1 (IDH1): Cherrypicks Autofluorescence Interference; inhibition of signal, % at 51.2 µM; 750 tested, under 10 active; shares compounds with IDH1 R132H inh; Resorufin detection reagent fluorescence interference, cell-free
IDH1 WT: qHTS for Inhibitors of mutant isocitrate dehydrogenase 1 (IDH1): Cherrypicks in WT IDH1; shares compounds with IDH1 R132H inh; WT IDH1 enzyme, NADPH diaphorase/resazurin fluorescence; Potency, µM (titrated, usually from 115 µM), actives largely listed as inhibitors; actives 9% (n = 750); AID 623995, 2012; further: nearly all actives have a fitted effect of over 55% in size
IDH1 R132H conf: qHTS for Inhibitors of mutant isocitrate dehydrogenase 1 (IDH1): Confirmation of Cherrypicks | shares compounds with IDH1 R132H inh | IDH1 R132H enzyme, NADPH diaphorase/resazurin fluorescence | Potency, µM (titrated, usually from 76.6 µM), usual class: inhibitors | AID 624002, 2012 | actives 83% (n = 750); further: nearly all actives have a fitted effect of over 50% in size
A number is an active result; 0 = inactive; ? = inconclusive; - = no result given; [ ] = another dose, or the depositor's remark. A selection: hits, their analogues and other compounds. The true share with any hit is near 1.7%. The call rests on the fitted dose curve; in most records, active means well fitted curve in the direction sought with a large enough effect; inconclusive means small, poorly fitted or top-dose-only effect, or another doubt; inactive means no such curve, though single readings can be large; an effect the other way counts as inactive or inconclusive.

SMILES	IDH1 R132H inh	ALOX12 inh	Glioma ERSR ind	Apoferritin bind	TrxR1 substrate	rTrxR1 inhibitor	IDH1 autofl	IDH1 WT	IDH1 R132H conf
Cc1ccc(NC(CNS(=O)(=O)c2ccc(Cl)cc2)c2ccccc2)cc1 (centres undefined)	0	?	0	0	0	0	-	-	-
O=C(NC(Nc1nc2ccc([N+](=O)[O-])cc2s1)(C(F)(F)F)C(F)(F)F)c1cccnc1	?	0	0	0	0	0	0	0	13µM
O=C(NC(Nc1nc2ccc([N+](=O)[O-])cc2s1)(C(F)(F)F)C(F)(F)F)c1ccccc1Cl	?	0	0	0	0	0	0	0	22µM
CCOC(=O)c1ccc(N2C(=O)c3n[nH]c(C)c3C2c2cccc(Br)c2)cc1 (centres undefined)	?	0	0	0	0	0	0	0	25µM
CSc1nc(N(C)NC(=O)c2ccc(Cl)cc2)c2ccccc2n1	46µM	0	0	0	0	0	0	0	22µM
O=S(=O)(NCC(Nc1ccc(Cl)cc1)c1ccccc1)c1ccccc1 (centres undefined)	?	?	0	0	0	0	0	0	22µM
Cc1csc(NC(=O)c2cc(C)nc3ccccc23)n1	0	0	0	0	0	0	-	-	-
O=S1(=O)N[C@@H](Cc2ccccc2)COc2cccc(NCCCN3CCOCC3)c21	-	0	-	-	-	-	-	-	-
C=CCNC(=S)NCc1ccc(F)cc1	-	0	-	-	-	-	-	-	-
O=S(=O)(c1ccc(NC(=S)N/N=C/c2cccc(Oc3ccccc3)c2)cc1)N1CCOCC1	?	?	0	?	0	0	0	0	?
CC(C)c1ccccc1-n1c(SCc2cc(=O)oc3ccc4ccccc4c23)nnc1-c1cccnc1	?	0	0	0	0	0	0	0	11µM
O=C1NC[C@H](Cc2ccccc2)N(C[C@H]2CCCN2C[C@H](Cc2ccccc2)N2C[C@H](Cc3ccccc3)N(CC3CCCCC3)C(=O)C2=O)C1=O	?	?	0	-	0	0	0	0	?
Cc1ccc(O)c(-c2n[nH]c3c2C(c2ccc(F)cc2)N(Cc2ccco2)C3=O)c1 (centres undefined)	40µM	?	0	0	0	0	0	0	28µM
CCC(C)NC(=O)C(NC(=O)c1ccccc1Cl)C1CCN(C(=O)CCc2ccccc2)CC1 (centres undefined)	-	0	-	-	-	-	-	-	-
NC(=O)CN(CC(=O)NC1CCC(C(F)(F)F)CC1)C1CCCC1 (centres undefined)	-	0	-	-	-	-	-	-	-
CCc1ccc(S(=O)(=O)N2CCC3(CC2)NC(=O)c2ccccc2N3)cc1	-	0	-	-	-	-	-	-	-
CCOC(=O)c1ccc(N2C(=O)c3n[nH]c(C)c3C2c2ccc(CC)cc2)cc1 (centres undefined)	?	0	0	0	0	0	0	0	?
O=c1[nH]nc(Sc2ncc([N+](=O)[O-])s2)n1-c1ccc2c(c1)OCCO2	-	0	-	-	-	-	-	-	-
Cc1ccc(-c2cc3c(n2-c2ccc(C(=O)O)cc2)CCCC3=O)cc1	?	0	0	0	0	0	0	0	35µM
Cc1ccccc1-c1cncnc1NCc1cccs1	-	?	0	-	-	-	-	-	-
Cc1ccc(C2=NN=C(NC(=O)CSc3nncn3C)SC2)cc1	32µM	?	0	0	0	0	0	0	45µM
Cc1ccc(C(=O)N/C(=C/c2ccco2)C(=O)Nc2cccc(C)c2)cc1	0	?	0	?	0	0	-	-	-
N#C/C(C(=O)N1CCCCC1)=C1\Nc2ccccc2S1	0	0	0	0	0	0	-	-	-
CC(=O)Nc1ccc(NC(=O)CSc2cn(CC(=O)N(C(C)C)C(C)C)c3ccccc23)cc1	0	0	0	0	0	0	-	-	-
CCn1c(=O)c2cc(C(=O)N(C)c3cc(C)ccc3C)sc2c2ccccc21	?	0	0	0	0	0	0	0	20µM
SMILES	IDH1 R132H inh	ALOX12 inh	Glioma ERSR ind	Apoferritin bind	TrxR1 substrate	rTrxR1 inhibitor	IDH1 autofl	IDH1 WT	IDH1 R132H conf
CN1CC=C2C(C#N)=C(N)C(C#N)(C#N)C(c3ccsc3)C2C1 (centres undefined)	?	0	0	0	0	0	0	0	?
O=C(O)c1ccccc1NS(=O)(=O)c1ccc(N/N=C/c2cccc(O)c2O)c([N+](=O)[O-])c1	41µM	40µM	0	-	0	?	0	?	14µM
O=C(Nc1cccnc1)c1ccc2nc(-c3ccccc3)c(-c3ccccc3)nc2c1	0	0	0	?	0	0	-	-	-
Cc1ccc([C@@H]2CN(C(=O)CCc3c(C)nn(C)c3C)C[C@H]2N(C)C)cc1	-	0	-	-	-	-	-	-	-
Cc1cccc(C(=O)N2CCC(Cc3nncn3C)C2)c1 (centres undefined)	-	0	-	-	-	-	-	-	-
CN1CCCC2(CCN(C(=O)Nc3ccccc3-c3ccccc3)C2)C1=O (centres undefined)	-	0	-	-	-	-	-	-	-
CCOc1ccc(NC(=O)CN2C(=O)C(c3ccccc3)=NC23CCC(C)CC3)cc1 (centres undefined)	22µM	0	0	0	0	0	0	0	16µM

Source: PubChem BioAssay (National Center for Advancing Translational Sciences (NCATS))
